The source of these data is the supplement of paper PMC11624193, “Coupling cellular drug-target engagement to downstream pharmacology with CeTEAM” (Nature Communications, 2024).

This assay deals with PARP1 L713F-nLuc biosensor (HCT116) (UniProt P09874). The assay can be described thus: PARP1 L713F-nLuc/akaLuc ratio relative to DMSO control (biosensor stabilization) (fold change); higher = more PARP1 biosensor stabilization (target engagement / stabilizer), active = hit call of the paper. The settings on record: stock concentration (mM; final µM = stock mM x 1): 10; 24 h.
Sequence of PARP1 L713F-nLuc biosensor (HCT116) (P09874 whole entry L713F, looked up): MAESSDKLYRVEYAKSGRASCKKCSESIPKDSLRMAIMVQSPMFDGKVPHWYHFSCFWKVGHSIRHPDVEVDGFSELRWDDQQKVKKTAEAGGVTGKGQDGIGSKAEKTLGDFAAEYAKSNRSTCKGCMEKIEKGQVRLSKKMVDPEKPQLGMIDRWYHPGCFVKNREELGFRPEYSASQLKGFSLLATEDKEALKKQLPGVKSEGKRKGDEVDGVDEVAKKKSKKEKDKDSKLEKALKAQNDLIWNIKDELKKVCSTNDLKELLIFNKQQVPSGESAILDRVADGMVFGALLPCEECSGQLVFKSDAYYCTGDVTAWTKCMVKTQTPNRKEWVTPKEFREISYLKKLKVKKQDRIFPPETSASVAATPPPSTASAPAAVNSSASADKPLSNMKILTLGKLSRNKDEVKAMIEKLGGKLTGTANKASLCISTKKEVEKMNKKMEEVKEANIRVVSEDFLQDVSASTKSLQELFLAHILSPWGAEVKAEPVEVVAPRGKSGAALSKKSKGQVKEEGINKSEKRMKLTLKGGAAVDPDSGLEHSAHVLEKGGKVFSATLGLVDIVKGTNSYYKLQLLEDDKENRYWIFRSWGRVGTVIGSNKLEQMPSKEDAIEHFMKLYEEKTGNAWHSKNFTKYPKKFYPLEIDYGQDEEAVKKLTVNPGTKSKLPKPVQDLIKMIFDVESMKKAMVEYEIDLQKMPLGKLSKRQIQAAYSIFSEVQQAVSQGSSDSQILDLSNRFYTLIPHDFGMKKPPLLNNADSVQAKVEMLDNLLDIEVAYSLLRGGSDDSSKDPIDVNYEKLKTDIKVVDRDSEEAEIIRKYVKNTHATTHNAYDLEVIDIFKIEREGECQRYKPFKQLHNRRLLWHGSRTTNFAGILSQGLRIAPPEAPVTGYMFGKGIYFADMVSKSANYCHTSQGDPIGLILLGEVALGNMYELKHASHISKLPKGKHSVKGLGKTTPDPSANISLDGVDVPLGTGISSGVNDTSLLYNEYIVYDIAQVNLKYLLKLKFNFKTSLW
For the compound `CCCc1cc(C)[nH]c(=O)c1CNC(=O)c1cc(-c2ccc(N3CCN(C(C)C)CC3)nc2)cc2c1cnn2C(C)C`, the “PARP1 L713F-nLuc/akaLuc ratio” value was 0.862 (inactive).
Then `O=c1[nH]c(Oc2cnn(Cc3ccccc3)c2)nc2cnccc12`, with 0.946 (inactive).
On to `NC[C@@](O)(c1ccc(Cl)cc1)c1ccc(-c2cn[nH]c2)cc1`, for which the “PARP1 L713F-nLuc/akaLuc ratio” value was 0.809 (inactive).
Then `O=C(NCCCN1CCCC1)c1cncc(-c2ccccc2N2CCN(CCc3c[nH]c4ccccc34)CC2)c1`, with 0.537 (inactive); and `CC[C@H](C)[C@H](NC(=O)[C@H](CCCCN)NC(=O)[C@H](CC(C)C)NC(=O)[C@@H]1CCCN1C(=O)[C@H](CCC(=O)O)NC(=O)[C@H](Cc1ccc(O)cc1)NC(=O)[C@@H](NC(=O)[C@H](CO)NC(=O)CNC(=O)[C@H](CO)NC(=O)[C@H](CCCN=C(N)N)NC(=O)[C@H](CCCCN)NC(=O)[C@@H](NC(=O)[C@@H](N)CCCN=C(N)N)[C@@H](C)O)C(C)C)C(=O)O` [Malantide], with 1.76 (inactive); and `O=c1oc2cc(O)ccc2c2ccccc12` [Urolithin B], with 0.914 (inactive).
Then `CN(C)C(=O)c1ccc(S(=O)(=O)c2ccc(NC(=O)[C@@](C)(O)C(F)(F)F)c(Cl)c2)cc1`, with 1.12 (inactive); and `O=C1COc2c(CCNCCN(C(=O)CCNCCc3ccc(Cl)c(Cl)c3)C3CCCCC3)ccc(O)c2N1` [AZ505 (ditrifluoroacetate)], with 0.634 (inactive); and `COc1cc(C=CC(=O)O)cc(OC)c1O` (stereo in doubt) [Sinapinic acid], with 0.83 (inactive).
Then `O=C(O)CNC(=O)c1c(O)c2ccccc2n(OCC2CC2)c1=O` [Desidustat], with 0.943 (inactive).
